Only a sample is shown.
aSyn UTR act = Activators working through SNCA 5'UTR binding (MLPCN) | AID 1814 | alpha-synuclein 5'UTR reporter, activators screen | activity score, % (tested at 7.5 µM), hits read low | hit rate 7.1% among 300,000; in the data active = activity score below about -60%
Large screens that a line does not name were inactive.

COc1cc2c(cc1NC(=S)Nc1cccc(C)c1)oc1ccccc12	aSyn UTR act -123.9
N/C(=N\OC(=O)c1ccc(F)cc1)c1ccc(Br)cc1	aSyn UTR act -143.2
COc1cc(C2Nc3ccc4ncccc4c3C3=C2C(=O)CCC3)ccc1O (stereo unspecified)	aSyn UTR act -102
CCc1ccc2nc(NC(=O)c3ccc4c(=O)[nH]c(CN5CCOCC5)nc4c3)sc2c1	aSyn UTR act -107.4
COc1ccc2c(c1)[nH]c1c(=O)n(/N=C/C3C(C)C=C(C)CC3C)c(=O)[nH]c12 (stereo unspecified)	none
O=C(Nc1cccnc1)c1cc2c(ccc3ccccc32)o1	aSyn UTR act -104
O=C(Nc1ccc(N2CCCC2)cc1)C(Cl)c1ccccc1 (stereo unspecified)	aSyn UTR act -107.8
Cc1cc(/C=C\c2ccccc2)nc2ccccc12	aSyn UTR act -215.6
O=C(CCN1C(=O)C2CCCCC2C1=O)Nc1nc(-c2ccccc2)cs1 (stereo unspecified)	aSyn UTR act -65
CCOC(=O)Nc1nc(-c2ccc(Cl)cc2Cl)cs1	aSyn UTR act -97
Cc1nc(/C(N)=N/OC(=O)c2ccccc2Cl)c(C(F)(F)F)o1	aSyn UTR act -131.1
Cn1c(SCc2ccc(F)cc2)nnc1-c1ccccn1	aSyn UTR act -168
Cc1nc(Nc2ccccc2)sc1C(=O)Nc1ccccc1	aSyn UTR act -102
Cc1cnc(NCCc2ccccc2)s1	aSyn UTR act -63
CCOc1ccccc1/C=N/Nc1ccccc1[N+](=O)[O-]	aSyn UTR act -303.8
Cc1nn(C)c(Sc2ccccc2N)c1[N+](=O)[O-]	aSyn UTR act -69
Brc1ccsc1-c1csc(-c2ccncc2)n1	aSyn UTR act -106
CC1(C)COC(c2coc3ccccc3c2=O)OC1	aSyn UTR act -96.7
C=CCNC(=O)c1ccc2c3n(nc2c1)-c1ccc(Cl)cc1CO3	aSyn UTR act -127
O=C(Cc1ccccc1)N/N=C/c1cc(Br)c(Br)o1	aSyn UTR act -68
O=c1c(Cl)c(N2CCCCC2)cnn1-c1nc2ccccc2[nH]1	none
CCSc1nnc(NC(=O)c2cc3c(s2)CCCC3)s1	aSyn UTR act -187.5
CC(C)=CC(=O)Nc1nnc(-c2ccccc2)s1	aSyn UTR act -187
COc1cccc(-c2cc(C(=O)NC3CCCC3)no2)c1	aSyn UTR act -115.1
Cc1ccccc1-c1nnc(SCc2ccccc2)o1	aSyn UTR act -191
NC(=O)COc1ccc2cc(-c3ccc(F)cc3)c(=O)oc2c1	aSyn UTR act -75
Fc1ccc(-n2nnc(-c3cnc4ccccc4c3)n2)cc1	none
COc1ccc2c(c1OC)C(=O)N(c1cccc(C(F)(F)F)c1)C2	aSyn UTR act -192
O=C(OCCN1CCOCC1)c1ccc2c(c1)OCCO2	aSyn UTR act -94
Cc1cc(C)nc(NC(=O)c2cc(-c3ccc(C)s3)nc3ccccc23)c1	aSyn UTR act -62
COc1ccc(C(=O)CNc2cccc(F)c2)cc1	aSyn UTR act -101.2
CCN(CC)S(=O)(=O)c1ccc2c(c1)nc(-c1ccccn1)n2C	aSyn UTR act -73
COC(=O)/C(=C/c1ccc2c(c1)c1ccccc1n2C)NC(=O)c1ccccc1	aSyn UTR act -68
CN(C)C(=O)CCCc1nc(-c2ccc(Cl)cc2)no1	aSyn UTR act -110.6
N#C/C(=C\Nc1ccc2c(c1)OCCO2)c1nc2ccccc2[nH]1	aSyn UTR act -64.8
O=C(COC(=O)c1ccccc1Br)NCCC1=CCCCC1	aSyn UTR act -64
COc1ccc(CC(=O)Nc2ccc(C(C)=O)cc2)cc1	aSyn UTR act -86.1
O=C(CNC(=O)c1ccc2c(c1)OCO2)Nc1ncccc1O	aSyn UTR act -76.6
COc1cccc(NC(=O)CC(=O)c2ccccc2)c1	aSyn UTR act -111
Cc1occc1C(=O)N/N=C/c1ccccn1	aSyn UTR act -84
Cc1cccc(-c2noc(CCc3ccccc3)n2)c1	aSyn UTR act -121.0
Cc1ccc(C2=NN(S(C)(=O)=O)C(c3ccc4c(c3)OCO4)C2)cc1 (stereo unspecified)	aSyn UTR act -265
N#Cc1c(Cl)nsc1NC(=O)c1ccccc1	aSyn UTR act -66
O=S(=O)(c1ccccc1)n1ccc(-c2cnc(-c3ccccc3)s2)n1	aSyn UTR act -131
c1ccc(-c2nc3c(ccc4ccccc43)[nH]2)nc1	aSyn UTR act -157.0
O=C(Nc1ccccc1)c1ccc(NCC2CCCO2)c([N+](=O)[O-])c1 (stereo unspecified)	aSyn UTR act -125
Fc1cccc(Nc2cc(-n3cccn3)ncn2)c1	aSyn UTR act -147
O=c1c2ccccc2cnn1-c1nc2ccccc2[nH]1	none
Cc1cc2nc(C3CCN(Cc4nnnn4Cc4cccs4)CC3)[nH]c2cc1C	none
CCOc1ccc(/C=C/C(=O)c2ccccc2)cc1OC	aSyn UTR act -112.5
CNc1cc(CSc2ccc(Cl)cc2)nc(C)n1	aSyn UTR act -118.1
CCC(C)c1ccc(NC(=O)C2CC3CCC2C3)cc1 (stereo unspecified)	aSyn UTR act -99.3
O=C(COc1ccc(Cl)cc1Cl)Nc1cccnc1	aSyn UTR act -122
N#Cc1cc2c(nc1SCC(N)=O)CCCCC2	aSyn UTR act -77
O=C1Nc2ccccc2S/C1=C/c1cccs1	aSyn UTR act -67.7
O=C(CCSc1ccc(Cl)cc1)N1CCN(c2ncccn2)CC1	aSyn UTR act -103
COc1ccc(C2C(C(=O)Nc3cc(OC)c(OC)c(OC)c3)c3ccccc3C(=O)N2C)cc1 (stereo unspecified)	none
CCOC(=O)c1c(C)[nH]c(N=Nc2ccc(OC)cc2)c1C	aSyn UTR act -249
CN1CCN(c2ccc(-c3cccc(NC(=O)COc4ccc(Cl)cc4)c3)nn2)CC1	aSyn UTR act -131
COc1cc2c(c(OC)c1OC)-c1ccc(N(C)CC(OC)OC)c(=O)cc1[C@@H](NC(C)=O)CC2	none
C=C1C(=O)C=C2CN(C(=O)c3ccccc3)[C@@](Cc3ccc(F)cc3)(C(=O)OC)[C@@H]12	none
COc1ccccc1NC(=O)NC(=O)c1ccccc1	aSyn UTR act -137
Clc1ccc(-c2nc3ccccc3[nH]2)cn1	aSyn UTR act -63
Cc1ccccc1NC(=O)c1onc2c1CCCC2	aSyn UTR act -131
Cc1[nH]n(C(N)=S)c(=O)c1N=Nc1cccc([N+](=O)[O-])c1C	aSyn UTR act -164
COc1ccc(-c2cc(C(=O)Nc3cc(Cl)ccc3O)no2)cc1	aSyn UTR act -156
Cc1ccc(OCC(=O)Nc2sc3c(c2C#N)CCC3)cc1	aSyn UTR act -99.0
Cc1ccc(NCC(=O)Nc2ccc(Br)cc2)cc1F	aSyn UTR act -77
CCCCCCCCC/C(=N\O)c1ccccn1	aSyn UTR act -75
CC(C)Oc1ccc(C(=O)Nc2ccc(NC(=O)c3ccco3)c(Cl)c2)cc1	aSyn UTR act -106
CC(C)(C)c1ccc(C(=O)Nc2ccc([N+](=O)[O-])cn2)cc1	aSyn UTR act -72
Cc1ccc(O)c(NC(=O)CSc2ccc(Cl)cc2)c1	aSyn UTR act -177.1
CCC(=O)c1ccc(N2CCCCC2)c(F)c1	aSyn UTR act -68
O=[N+]([O-])c1cc([N+](=O)[O-])c2cc3ccccc3nc2c1	aSyn UTR act -176.0
COc1ccc(C)cc1NC(=O)CCc1c(C)nn(-c2ccc(N3CCCCC3)nn2)c1C	aSyn UTR act -95
COc1cccc(C(=O)Oc2c(Br)cc(Br)cc2/C=N/NC(=O)c2cc(C)[nH]n2)c1	none
CCOC(=O)c1sc(-c2ccc(OC)cc2)cc1N	aSyn UTR act -158
N/C(=N\OC(=O)c1cc(Cl)ccc1Cl)c1cccnc1	aSyn UTR act -131
